Values without a mark were called inactive. Records with an inconclusive call do not appear. Where a call stands in place of a potency, no number is given. The source made the active and inactive calls. Unless noted, calls follow the shape of the dose curve; as a rule, active = well fitted curve in the direction sought with a large enough effect; inconclusive = small, poorly fitted or top-dose-only effect, or another doubt; inactive = no such curve, though single readings can be large; an effect the other way counts as inactive or inconclusive.

Test [1] has as its target Cytochrome P450 3A4 (Homo sapiens) (UniProt P08684). In words: qHTS Assay for Inhibitors and Substrates of Cytochrome P450 3A4 (AID 884). Also: nearly all actives have a fitted effect of over 50% in size. Also: potency is read from the fitted curve at half-maximal effect. An outline of the steps:
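20 nM human CYP3A4 with 25 uM Luciferin-PPXE (at KM) in 200 mM KPO4, preincubated 10 min with compound; NADPH regeneration started a 60 min RT reaction. Luciferin detected by luminescence, normalized to 57 uM ketoconazole as full inhibition.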

A short description of test [2]: Confirmation and Secondary Assay for Modulators of Hemoglobin Beta Chain Splicing at IVS2 654 locus (AID 910).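 Also: per-well total GFP intensity by laser scanning cytometry after 2-day treatment.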 An outline of the steps:
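HeLa cells stably carrying EGFP interrupted by mutant beta-globin IVS2-654 intron (CMV-driven) were treated with compound for 2 days at 37C; corrected splicing was scored as total peak GFP intensity per well (488 nm excitation, 500-520 nm emission).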

Test [3] in a line: Confirmation and Secondary Assay for Modulators of Hemoglobin Beta Chain Splicing at IVS2 705 locus (AID 930).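 Also: HeLa cells stably expressing the EGFP-705 splicing reporter; GFP fluorescence per well restored by corrected splicing of the IVS2-705 intron in EGFP.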 An outline of the steps: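 Per-well GFP, captured at 1 x 8 µm resolution with 488 nm excitation, served as the read-out for HeLa EGFP-705 cells incubated 2 days with test compound versus DMSO.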
Test [4] deals with Ubiquitin carboxyl-terminal hydrolase 1 (Homo sapiens) (UniProt O94782). In words: Inhibitors of USP1/UAF1: Pilot qHTS (AID 504865). Also: nearly all actives have a fitted effect of over 35% in size. Also: potency is read from the fitted curve at half-maximal effect. An outline of the steps: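 USP1/UAF1 complex at 1 nM preincubated 15 min at room temperature with compound, then Ub-Rho substrate added at 150 nM final. Fluorescence (480/540 nm) read kinetically in 50 mM HEPES pH 7.8, 0.5 mM EDTA, 1 mM TCEP, 0.1 mg/ml BSA, 0.01% Tween-20.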

The target of test [5] is Cytochrome P450 3A4 (Homo sapiens) (UniProt P08684). In words: qHTS Assay for Activators of Cytochrome P450 3A4 (AID 885). Also: nearly all actives have a fitted effect of over 65% in size. An outline of the steps:
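Steps: enzyme/substrate mix dispensed; compound added, 10 min RT; NADPH regeneration solution added, 60 min RT; luciferin detection buffer stops reaction; 20 min later luminescence measured.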

Test [6] is described as follows: S16 Schwann cell PMP22 intronic element beta-lactamase assay (AID 624044; calls by dose curve; also: nearly all actives have a fitted effect of over 15% in size). Particulars: S16 rat Schwann cells, PMP22 element beta-lactamase FRET, 24 h; ratio activity, negative = inhibition: at 38.3 µM (top of the series). An outline of the steps:
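Rat S16 Schwann cells with beta-Lac driven by a PMP22 intronic element, compound-treated 24 h at 37 °C. LiveBLAzer FRET B/G read: 460 nm normalized to potassium clavulanate vs DMSO; 535 nm FRET as viability; concentration-effect curves classified.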

Sequence of Cytochrome P450 3A4 (Homo sapiens) (P08684 whole entry, looked up): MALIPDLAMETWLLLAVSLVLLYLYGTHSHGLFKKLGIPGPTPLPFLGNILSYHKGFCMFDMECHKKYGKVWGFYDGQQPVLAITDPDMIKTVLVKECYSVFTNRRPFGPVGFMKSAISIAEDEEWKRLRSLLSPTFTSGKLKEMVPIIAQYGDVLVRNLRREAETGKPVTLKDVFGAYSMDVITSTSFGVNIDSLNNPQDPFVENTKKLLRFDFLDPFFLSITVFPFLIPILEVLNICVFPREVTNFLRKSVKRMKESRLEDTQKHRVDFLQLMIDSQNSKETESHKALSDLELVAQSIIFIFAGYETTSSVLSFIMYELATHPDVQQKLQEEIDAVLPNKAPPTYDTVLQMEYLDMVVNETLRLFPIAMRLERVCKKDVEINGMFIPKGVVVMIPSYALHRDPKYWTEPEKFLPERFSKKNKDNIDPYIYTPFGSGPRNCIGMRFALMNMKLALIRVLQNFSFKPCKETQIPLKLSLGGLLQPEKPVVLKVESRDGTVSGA
Sequence of Ubiquitin carboxyl-terminal hydrolase 1 (Homo sapiens) (O94782 whole entry, looked up): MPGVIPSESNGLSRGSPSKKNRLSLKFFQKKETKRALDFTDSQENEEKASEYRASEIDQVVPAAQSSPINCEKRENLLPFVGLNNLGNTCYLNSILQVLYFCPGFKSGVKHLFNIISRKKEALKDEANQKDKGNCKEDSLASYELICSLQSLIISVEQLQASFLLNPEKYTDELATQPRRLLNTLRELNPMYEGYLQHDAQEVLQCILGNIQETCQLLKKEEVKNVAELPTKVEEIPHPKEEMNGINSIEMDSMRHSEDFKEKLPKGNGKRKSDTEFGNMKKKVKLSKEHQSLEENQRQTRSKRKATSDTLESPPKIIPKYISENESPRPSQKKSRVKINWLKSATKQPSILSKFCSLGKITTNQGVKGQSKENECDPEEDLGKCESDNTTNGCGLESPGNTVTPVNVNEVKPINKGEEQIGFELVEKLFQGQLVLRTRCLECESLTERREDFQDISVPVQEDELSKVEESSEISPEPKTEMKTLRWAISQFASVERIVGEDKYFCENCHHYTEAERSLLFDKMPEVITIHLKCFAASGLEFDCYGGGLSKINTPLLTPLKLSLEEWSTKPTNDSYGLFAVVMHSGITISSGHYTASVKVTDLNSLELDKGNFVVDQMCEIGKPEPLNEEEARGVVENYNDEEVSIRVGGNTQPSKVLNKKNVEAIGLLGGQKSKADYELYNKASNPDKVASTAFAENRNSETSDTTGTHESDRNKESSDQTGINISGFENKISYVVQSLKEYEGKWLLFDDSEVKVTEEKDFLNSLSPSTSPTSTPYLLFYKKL

Take `OCC1OC(n2cnc3cc(Cl)c(Cl)cc32)C(O)C1O` (stereo unspecified): the Potency entry in test [1], in test [2] and in test [4] was “inactive” in each case. In test [3], the result was inactive.

Take `COc1ccc(CC2NC[C@H](O)[C@H]2OC(C)=O)cc1` (stereo partly specified): the Potency entry in test [1], in test [2] and in test [4] was “inactive” throughout. For the same molecule, in test [3], the outcome was inactive.

With `C=CCO[C@@H](Cn1ccnc1)c1ccc(Cl)cc1Cl`, the Potency result in test [5] and in test [4] was “inactive” throughout.

In the case of `CC(CO)NC(=O)C1C=C2c3cccc4[nH]cc(c34)C[C@H]2N(C)C1` (stereo partly specified), the Potency result in test [1], in test [2] and in test [4] was “inactive” in each case. Also, the call in test [3] was inactive.

On to `O=C1CC[C@]2(O)C3Cc4ccc(O)c5c4C2(CCN3CC2CC2)C1O5` (stereo partly specified), for which the Potency entry in test [1], in test [2] and in test [4] was “inactive” each time. Besides, the call in test [3] was inactive.

As for `C=CCN1CC[C@]23c4c5ccc(O)c4OC2C(=O)CC[C@]3(O)C1C5` (stereo partly specified), the Potency result in test [2] and in test [4] was “inactive” in each case. The outcome in test [3] was inactive.

With `CCC1C(=O)OC[C@H]1Cc1cncn1C` (stereo partly specified), in test [1], the Potency was 20 µM (active). The Potency entry in test [5], in test [2] and in test [4] was “inactive” throughout. Also, in test [3], the outcome was inactive.

As to `O=C1C=C2C(=CCOC2O)O1` (stereo unspecified), the Potency result in test [1] and in test [2] was “inactive” in each case. For the same molecule, in test [3], the molecule was called inactive. Further, the Potency in test [4] was 50.1 µM (active).

Consider `NC1C[C@H]1c1ccccc1` (stereo partly specified), for which the Potency entry in test [1], in test [2] and in test [4] was “inactive” each time. For the same molecule, the call in test [3] was inactive.

Consider `OCC(O)Cc1ccc2c(c1)OCO2` (stereo unspecified), for which the Potency entry in test [5], in test [2] and in test [4] was “inactive” throughout. Moreover, the call in test [3] was inactive.

As for `COc1ccc(C(=O)O)cc1OC`, the Potency result in test [1], in test [2] and in test [4] was “inactive” each time. Moreover, the outcome in test [3] was inactive.

`CNC1=CN(O)C(c2ccccc2)=c2cc(Cl)ccc2=N1`: the Potency entry in test [4] and in test [6] was “inactive” each time.

`CC(C)N(C(=O)CCl)c1ccccc1`: the Potency entry in test [1], in test [2] and in test [4] was “inactive” each time. The result in test [3] was inactive.

As for `C[C@H]1O[C@H](O[C@H]2[C@H](O)[C@@H](O)[C@@H](O)[C@H](O)[C@@H]2O)[C@@H](N)C[C@@H]1NC(=N)C(=O)O`, the Potency entry in test [1], in test [2] and in test [4] was “inactive” in each case. For the same molecule, the call in test [3] was inactive.

As to `COc1c2c(c(CC=C(C)C)c3oc(=O)c(-c4ccc(O)cc4)c(O)c13)OC(C)(C)C=C2`, the Potency result in test [5] and in test [2] was “inactive” throughout. In addition, the molecule was classed as inactive in test [3]. Moreover, the Potency in test [4] was 79.4 µM (active).

For the molecule `C[C@@]12C=CC(=O)C=C1CCC1C2CC[C@]2(C)C(=O)CCC12` (stereo partly specified), the Potency result in test [1], in test [2] and in test [4] was “inactive” in each case. Also, in test [3], the molecule was classed as inactive.

Turning to `CN(C)C1C(=O)C(C(N)=O)=C(O)[C@@]2(O)C(=O)C3=C(O)c4c(O)cccc4[C@@](C)(O)C3CC12` (stereo partly specified), the Potency result in test [1], in test [2] and in test [4] was “inactive” in each case. Besides, in test [3], the molecule was called inactive.

`CCC1C2CC3C4N(C)c5ccccc5[C@]45CC(C2C5O)N3C1O` (stereo partly specified): the Potency entry in test [1], in test [2] and in test [4] was “inactive” in each case. Further, the outcome in test [3] was inactive.

With `CC(=O)OCC1=C(C(=O)O)N2C(=O)C(NC(=O)CCCC(N)C(=O)O)C2SC1` (stereo unspecified), the Potency result in test [1], in test [2] and in test [4] was “inactive” throughout. For the same molecule, the molecule was called inactive in test [3].

As to `CCCCN(CC)c1c([N+](=O)[O-])cc(C(F)(F)F)cc1[N+](=O)[O-]`, the Potency entry in test [5], in test [2] and in test [4] was “inactive” in each case. The call in test [3] was inactive.
